This passage reports Potency and activity change, negative = inhibition results from PubChem BioAssay AID1745847 (National Center for Advancing Translational Sciences (NCATS), 2022).

Hit rate of the full screen: of about 2,100 compounds, about 670 (32%) were called active. Another 50% or so got no clear call; they are omitted. Some of the results follow. Unmarked numbers belong to inactive results. Calls follow the shape of the dose curve; as a rule, active = well fitted inhibition curve with a large enough effect; inconclusive = small, poorly fitted or top-dose-only effect; inactive = no such curve, though single readings can be large or run the other way.
% is scaled to controls: 0 for no effect and ±100 for the full control effect; potency is read from the fitted curve at half-maximal effect.

This assay in a line: CMV-Luciferase Counterscreen for Inhibitors of ATXN expression. Also: nearly all actives have a fitted effect of over 55% in size. Conditions: HEK-293 CMV-luciferase reporter, luminescence, 24 h; series mostly up to 57.5 µM. From the text: PI: Daniel Scoles Ph.D. University of Utah School of Medicine, Salt Lake City, Utah MLPCN Grant: NS073009 Spinocerebellar ataxia type 2 (SCA2) is a multisystem neurodegenerative disease caused by a dominantly acting mutation leading to expansion of a polyQ domain in the ataxin-2 protein (ATXN2). SCA2 patients develop progressive ataxia and later lose function in other neuronal systems. Prominent parkinsonian signs develop in some patients. Like many neurodegenerative disorders, no symptomatic or disease-modifying treatments are known. The primary objective of the proposed research is to identify compounds inhibiting ATXN2 expression and to test them for efficacy in SCA2 mouse models. We have developed a cell-based assay paired with an in vivo mouse model using identical luciferase expression constructs. This approach takes advantage of an ATXN2-luciferase transgene, with the luciferase gene flanked by the upstream and downstream portions of the ATXN2 gene. Here we describe a 5-7 dose quantitative high thoroughput screen (qHTS) for compounds lowering ATXN2 expression. We screened the NIH Molecular Libraries Small Molecule Repository (MLSMR) and NCGC's mechanistically annotated (MIPE) and drug repurposing (NPC) collections of compounds for lowering expression of an ATXN2-luciferase reporter in HEK-293 cells. The assay is a multiplexed cell viability assay to ensure target reduction in the absence of cytotoxicity. Secondary qHTS assays included a CMV-luciferase reporter expressed in HEK-293 cells as well as a biochemical assay using recombinant luciferase to detect inhibitors of the reporter enzyme. Compounds that inhibit ATXN2 expression but is not cytotoxic were selected for confirmatory and secondary screens.
PROTOCOL TABLE (as described by Inglese J, Shamu CE and Guy RK. 2007) SEQUENCE No. (e.g., 1, 2, 3, etc.); PARAMETER (e.g., Cells, Incubation, Reagent, etc.); VALUE; DESCRIPTION. 1; Cells; 4 uL; white, solid bottom, 1536-well Greiner assay plate. 2; Incubation; 2 hr; 37 degree C in 5% humidified CO2. 3; Compounds; 23 nL; Kalypsis pintool (Wako USA) equipped with a 1536-well pin head. 4; Incubation; 24 hr; 37 degree C in 5% humidfified CO2. 5; Reagent; 1 uL; Gly-Phe-7-Amino-4-trifluoromethylcoumarin. 6; Incubation; 30 min; 37 degree C in 5% humidfified CO2. 7; Detection; Fluorescence; Viewlux plate reader (PerkinElmer). 8; Reagent; 3 uL; SteadyGlo luciferase solution (Promega). 9; Incubation; 5 min; room temperature. 10; Detection; Luminescence; ViewLux plate reader (PerkinElmer). NOTES (numbers refer to Sequence numbers above) 1. HEK-293 cells expressing CMV-luciferase reporter (designated as SC cells) were suspended in phenol-red free DMEM and dispensed in assay plates using a Multidrop Combi dispenser (Thermo Fisher Scientific). 2. Assay plates were incubated. Evaporation was prevented by covering assay plates with metal lids containing holes to allow gas diffusion. 3. Compounds were added in a dose response manner with the final concentrations of 57, 11.4, 2.28, 0.46, 0.091, 0.018, 0.0037 uM. Vehicle-only plates, with DMSO being pin-transferred to columns 5-48, were inserted uniformly at the beginning and the end of each library to monitor and record any shifts in assay performance. 5. 125 uM Gly-Phe-7-Amino-4-trifluoromethylcoumarin (MP Biomedicals) working concentration was used at a final concentration of 25 uM. 7. To assess cell viability; the assay plates were read using the ViewLux high-throughput CCD imager (PerkinElmer), wherein single end-point fluorescence measurement was acquired (excitation 405/10; emission 540/25 nm). 8. Detection reagent SteadyGlo Luciferase (Promega) was added to the assay plate. 10. Luminescence is then measured on the ViewLux imager equipped with a clear emission filter using a 2 sec exposure. […]
On the technique in general: The purpose of a counterscreen is to sort out artefacts and off-target activity.
For the molecule `COc1ccc(Cc2nnc(N/N=C/c3ccccc3O)[nH]c2=O)cc1OC`, the Potency was 1.41 µM (active).
For `O=C(CNC(=O)c1ccccc1F)N/N=C/c1cc(Br)ccc1OC(=O)/C=C/c1ccco1`, the Potency is 12.6 µM (active).
The same measure, in the same setting: then `CC1CCCCN1S(=O)(=O)c1ccc(C(=O)Nc2nnc(-c3ccncc3)o2)cc1` (configuration not stated), with 8.91 µM (active); and `O=C(Nc1ccc(Cl)cc1)Nc1ccc(N2CCCC2)c(S(=O)(=O)Nc2ccccc2Cl)c1`, with 3.98 µM (active).
Still for that read-out and setting: then `NS(=O)(=O)c1ccc(CCNC(=O)c2cc(-c3ccccn3)nc3ccc(Br)cc23)cc1`, with “inactive”; and `CCCC(=O)NC(c1ccc(OC)cc1)c1ccc2cccnc2c1O` (configuration not stated), with 3.16 µM (active).
On the same count and under the same terms, in the case of `O=C(/C=C\c1ccco1)Nc1nc(-c2ccc3ccccc3c2)cs1` it was 3.16 µM (active).
With `Cc1cccc(OCC(=O)Nc2ccc3c(c2)nc(CCN2CCN(c4ccccn4)CC2)n3C)c1`, the Potency is 14.1 µM (active).
On to `CCC1=C(OC(=O)N(CC)CC)N2C(=O)OC(=NCCc3c[nH]c4ccccc34)[C@]2(Cc2ccccc2)[C@H]2C1=CC[C@H]1C(=O)N(c3ccccc3)C(=O)[C@H]12`, for which the Potency result was “inactive”.
As to `COc1cccc2c1C(=O)C=C(C)C2=O`, the Potency is 22.4 µM (active).
Turning to `CN(C)CCNC(=O)c1cccc(-c2cnc3c(NC=O)cc(-c4cccs4)cn23)c1`, the Potency result was “inactive”.
With `Oc1c(CN2CCOCC2)cc(COCc2ccccc2)c2cccnc12`, the Potency was 3.55 µM (active).
Turning to `c1ccc2c(c1)c1c(c3ccccc32)CN2CCCC2C1` (configuration not stated), the Potency result was “inactive”.
Same read-out and setting: in the case of `O=C(CCc1ccccc1)N/N=C/c1cc(Br)ccc1O` it was 0.891 µM (active).
Regarding `CCc1nc2ccccc2c(C(=O)OCC(=O)Nc2cccc(S(=O)(=O)NC3=NCCCCC3)c2)c1C`, the Potency was 14.1 µM (active).
Consider `CCOc1ccc(-n2c(-c3ccccc3)c[n+]3c2CCCCC3)cc1`, for which the Potency is 3.55 µM (active).
With `CC(C)N(C(=O)N1CCN(c2ccnc3cc(Cl)ccc23)CC1)C(C)C`, the Potency is 12.6 µM (active).
As to `Oc1c(Cl)cc(Cl)cc1/C=N/Nc1ncc(Br)cn1`, the Potency was 2 µM (active).
Same read-out and setting: in the case of `O=C(CN1C(=O)c2ccccc2S1(=O)=O)c1ccc(Cl)cc1Cl` it was 1 µM (active); in that of `O=C(CCN1C(=O)C2CC=CCC2C1=O)Nc1nc(-c2ccc(F)c(F)c2)cs1` (configuration not stated), “inactive”.
As for `O=C(Nc1ccc(Br)cc1)c1cccc(OC(=S)N2CCOCC2)c1`, the Potency is 2 µM (active).
Consider `CCOC(=O)N1CCN(c2ncnc3c2[nH]c2ccc(F)cc23)CC1`, for which the Potency is 3.55 µM (active).
Turning to `O=C(CN(c1cccc(Br)c1)S(=O)(=O)c1ccccc1)N/N=C/c1cc([N+](=O)[O-])ccc1O`, the Potency is 10 µM (active).
As for `CC[n+]1ccccc1/C=C1\Sc2ccc(C)cc2N1C`, the Potency was 6.31 µM (active).
For `CC1(C(=O)Nc2cnc3ccccc3c2)CCN1C(=O)c1ccccc1CCc1ccccc1` (configuration not stated), the Potency is 28.2 µM (active).
Take `Cn1nnnc1Sc1ncnc2scc(-c3cccc(S(C)(=O)=O)c3)c12`: the Potency was 14.1 µM (active).
As for `CC(C)CC(=O)NC(=S)NNC(=O)c1ccc(NC(=O)C2CCCCC2)cc1`, the activity change, negative = inhibition is 8.7% [at 11.4 µM].
As to `Cc1cc(C)cc(NC(=O)CCC(=O)Nc2cc(C)on2)c1`, the activity change, negative = inhibition was 165% [at 11.4 µM].
As for `O=C(CSCC(=O)Nc1ccccc1)N/N=C/c1c(O)ccc2ccccc12`, the Potency is 0.501 µM (active).
Turning to `CCCc1nc(NC2CCCCC2)c(C#N)c2c1COC(C)(C)C2`, the activity change, negative = inhibition was -15.4% [at 11.4 µM].
Same read-out and setting: then `CCN(CC)CCC(=O)Nc1cccc2c1C(=O)c1ccccc1C2=O`, with -4.68% [at 11.4 µM].
With `O=c1c(Cc2ccccc2)c(O)nc2n1CCS2`, the Potency result is “inactive”.
As to `CCN(CC)CCNc1ccnc2cc(Cl)ccc12`, the activity change, negative = inhibition is -15.4% [at 11.4 µM].
For the molecule `CS(=O)(=O)N1CCC(Oc2cccc(C(=O)NCCCC3CCCC3)c2)CC1`, the Potency is 14.1 µM (active).
As for `O=C(N/N=C/c1ccc(O)cc1O)c1ccncc1`, the Potency was 3.98 µM (active).
Still for that read-out and setting: in the case of `COCc1ccc(CN2CCC(C(=O)Nc3cccc(-c4cccc(Cl)c4)c3)CC2)o1` it was 14.1 µM (active).
In the case of `N#Cc1ccc(/C=C\c2nccc3c2[nH]c2ccccc23)cc1`, the activity change, negative = inhibition was -24% [at 11.4 µM].
Regarding `CCOC(=O)c1c(NC(=O)COC(=O)Cn2cnc3ccccc32)sc(C)c1C`, the Potency entry was “inactive”.
As to `O=C(CSc1nnc(-c2ccc(Br)cc2)o1)Nc1cccc(C(=O)O)c1`, the Potency was 4.47 µM (active).
With `CN(C)CCCN(C(=O)c1ccc2c(c1)CCCC2)c1nc2cc3c(cc2s1)OCO3`, the Potency result was “inactive”.
For the molecule `COc1ccc(OCc2cccc(C(=O)Nn3cc([N+](=O)[O-])cn3)c2)cc1`, the Potency is 0.398 µM (active).
Turning to `CN(C)CCCN(C(=O)c1ccco1)c1nc2cc3c(cc2s1)OCO3`, the Potency entry was “inactive”.
Take `O=C(/C=C/Nc1ccc(S(=O)(=O)Nc2ncccn2)cc1)c1ccc(Cl)c(Cl)c1`: the Potency entry is “inactive”.
`O=C(NCc1ccccc1C(F)(F)F)c1cccc2c1C(=O)c1ccc(N3CCC(N4CCCCC4)CC3)cc1S2(=O)=O`: the activity change, negative = inhibition was 34.1% [at 11.4 µM].
`O=C(CN1CC(c2ccccc2)CC1=O)N/N=C/c1cc(Br)ccc1O` (configuration not stated): the Potency was 10 µM (active).
Still for that read-out and setting: in the case of `CCOC(=O)c1ccccc1NC(=O)CSc1nc2ccccc2c(=O)n1CCCN1CCOCC1` it was 17.8 µM (active).
As to `O=C(Nc1nc(-c2ccc(S(=O)(=O)N3CCOCC3)cc2)cs1)c1ccccc1`, the Potency is 1.12 µM (active).
In the case of `CCc1c(C)nc2ncnn2c1N1CCC(C(=O)Nc2ccc(C)cc2)CC1`, the Potency is 12.6 µM (active).
Take `Cc1ccccc1NC(=O)Nc1nc(C(N)C2CCCCC2)cs1` (configuration not stated): the Potency result was “inactive”.
On to `O=C(N/N=C/c1ccccc1O)C1CC(=O)N(c2ccc(Cl)cc2)C1` (configuration not stated), for which the Potency is 0.631 µM (active).
Regarding `Cc1cc(C(=O)N/N=C/c2cc(Br)cc(Br)c2OC(=O)c2cccc(F)c2)n[nH]1`, the Potency was 4.47 µM (active).
Take `CC1(C)Cc2ccccc2C2=NNC(=O)C2=N1`: the Potency was 25.1 µM (active).
`Cc1ccc(CN2CC(C(=O)Nc3ncc(C)s3)CC2=O)cc1` (configuration not stated): the activity change, negative = inhibition was 242% [at 11.4 µM].
In the case of `COc1ccc(NS(=O)(=O)c2ccc(C(=O)Nc3c(C)n(C)n(-c4ccccc4)c3=O)cc2)cc1`, the activity change, negative = inhibition is 0.165% [at 11.4 µM].
For the molecule `O=C(NC1C=CS(=O)(=O)C1)c1sc2ccccc2c1Cl` (configuration not stated), the activity change, negative = inhibition is -11.1% [at 11.4 µM].
For the molecule `COc1ccc(Nc2oc(COc3ccccc3OC)nc2C#N)cc1`, the Potency was 3.55 µM (active).
On to `O=C(Nc1nc(-c2ccccn2)cs1)c1ccccc1-n1cnnn1`, for which the Potency was 3.55 µM (active).
